# Assay outcomes as filed in PubChem.
# Shown are actives, neighbours in structure and some others; about 21% of the full set was active somewhere.
# Sm TGR inh: qHTS Assay for the Inhibitors of Schistosoma Mansoni Peroxiredoxins; Potency, µM (top dose mostly 114 µM), for the others: at the top dose activity change, negative = inhibition, actives largely listed as inhibitors; purified TGR, DTNB reduction, TNB absorbance 405 nm; actives 3% (n = 360,000); Schistosoma mansoni thioredoxin glutathione reductase (TGR), Q962Y6; AID 485364, 2010; also: potency is read from the fitted curve at half-maximal effect; % is scaled to controls: 0 for no effect and ±100 for the full control effect; nearly all actives have a fitted effect of over 60% in size
#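 TGR 20 nM + NADPH 100 uM (dispensed conc.), cpd preinc 15 min RT; start with NADPH (500 uM addition) then DTNB (15 mM addition). Kinetic TNB absorbance, 405 nm filter. Four-parameter Hill fit across titration.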
# NS1 function inh: qHTS Assay for Inhibitors of Influenza NS1 Protein Function; Potency, µM (titrated, usually from 46.1 µM), inactives show top-dose activity, positive = more growth; actives 0.4% (n = 270,000); calls by dose curve; also: potency is read from the fitted curve at half-maximal effect; actives are rising curves; nearly all actives have a fitted effect of over 50% in size
#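 OD600 was taken as the measure of yeast growth restored by compound in an NS1-expressing S. cerevisiae strain. Cells had been washed out of glucose medium and diluted 1:100 into galactose -URA medium, pH 6.0.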
# Cycloheximide cs: Cycloheximide Counterscreen for Small Molecule Inhibitors of Shiga Toxin; cell reporter, cycloheximide protein synthesis inhibition counterscreen; max response, %; actives 12% (n = 300,000); in the data active = max response mostly above about 13%, no sharp cut-off; inactive = mostly below about 14%; also: read at 38.3 µM for the half of the compounds with a filed dose; 0% is about no effect
# Shiga inhibitor: A qHTS for Small Molecule Inhibitors of Shiga Toxin; AID 2315, 2010; actives 9.2% (n = 290,000); Vero cells, Shiga toxin protein synthesis inhibition reporter; inhibition, % at 38.7 µM; in the data active = inhibition mostly above about 28%, no sharp cut-off; inactive = mostly below about 43%; also: 0% is about no effect
# Pf growth 96h: Primary qHTS for delayed death inhibitors of the malarial parasite plastid, 96 hour incubation; P. falciparum luciferase reporter growth, 96 h; Potency, µM (titrated, usually from 28.7 µM), without a hit: at the highest dose activity change, negative = inhibition, actives largely listed as inhibitors; actives 6.9% (n = 320,000); AID 504834, 2011; also: potency is read from the fitted curve at half-maximal effect; % is scaled to controls: 0 for no effect and ±100 for the full control effect
#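 Infected RBCs, 2% Hct / 0.05% parasitemia final; luciferase-reporter P. falciparum; cpd 96 h, 37 C, 5% CO2; luciferase detection reagent; luminescence.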
# Pf growth 48h: Primary qHTS for delayed death inhibitors of the malarial parasite plastid, 48 hour incubation | P. falciparum luciferase growth in erythrocytes, 48 h | Potency, µM (top dose mostly 28.7 µM), without a hit: top-dose activity change, negative = inhibition, most hits filed as inhibitors | actives 5.9% (n = 310,000) | AID 504832, 2011; also: potency is read from the fitted curve at half-maximal effect; % is scaled to controls: 0 for no effect and ±100 for the full control effect
#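 Firefly luciferase activity from engineered P. falciparum reports growth; inhibitors lower the luminescent signal. Cultures contained 2% hematocrit erythrocytes at 0.1% final parasitemia.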
# Starred values were filed as active, the others as inactive; ? = inconclusive; . = no result shown; [ ] = dose if it differs, or a comment. Unless noted, calls follow the shape of the dose curve; as a rule, active = well fitted curve in the direction sought with a large enough effect; inconclusive = small, poorly fitted or top-dose-only effect, or another doubt; inactive = no such curve, though single readings can be large; an effect the other way counts as inactive or inconclusive.
SMILES,Sm TGR inh,NS1 function inh,Cycloheximide cs,Shiga inhibitor,Pf growth 96h,Pf growth 48h
CCO[C@@H]1OC(C(=O)NCc2ccccc2)=C[C@H](C2CCCCC2)[C@H]1CCCO,8%,1%,-2,-20,9.3µM*,?
CCN(CC)C(=O)c1ccc(NC(=O)c2cccc(S(=O)(=O)N3CCN(C)CC3)c2)cc1,5%,2%,6,-6,?,?
COc1cc(C)c(S(=O)(=O)n2ccc(C)n2)cc1C,0%,-55%,-4,-11,15µM*,.
Cc1ccc(Nc2cc(=O)oc3ccccc23)c(C)c1,10%,-71%,1,-2,0.13µM*,?
CC(C)(C)c1csc(Sc2ccc([N+](=O)[O-])cn2)n1,?,-2%,23*,50*,?,13µM*
CCCCCN1C(=O)Cn2c(nc3ccccc3c2=O)C1C (stereo unspecified),6%,2%,-4,-10,17%,-3%
COc1ccccc1NC(=O)CSc1nnc(COc2ccccc2OC)n1C,.,-6%,-5,-12,-3%,-10%
Cc1ccsc1C(C(=O)NCc1ccccc1)N(C(=O)c1csnn1)c1ccccc1 (stereo unspecified),6%,0%,-6,-2,11%,-10%
COc1ccc(N2C(=O)CSC2c2ccccc2)cc1 (stereo unspecified),-10%,2%,12,-4,21%,.
CCOc1ccccc1NC(=O)c1cn(C2CCCC2)c(=O)c2c1c1ccccc1n2C,-2%,.,.,.,.,.
Cc1c(O)ccc2c(CC(=O)N[C@@H](Cc3ccc(O)cc3)C(=O)O)cc(=O)oc12,39%,-2%,1,13,3%,-2%
Cc1ccc(CNC(=O)Cn2cc(S(=O)(=O)Cc3ccccc3Cl)c3ccccc32)cc1,-1%,.,.,.,.,.
Cc1ccc(S(=O)(=O)N(C)C)cc1NC(=O)c1ccc2ccccc2n1,4%,10%,37*,38,?,0%
O=C(Nc1ccc2nc(-c3ccc(Br)o3)[nH]c2c1)c1cccs1,25µM*,-47%,45*,52*,?,?
COc1ccc(/C=C/C(=O)c2cc(Cl)cc(Cl)c2O)c(OC)c1,-28%,1%,-2,-5,13%,-18%
O=C(COc1ccc(Br)cc1Br)NNC(=O)c1cccs1,-8%,0%,18,44,1%,42%
O=C(O)CC1SC(=Nc2cccc(C(F)(F)F)c2)NC1=O (stereo unspecified),0%,-11%,-2,-11,2.9µM*,.
N#Cc1c(-c2ccco2)c2c([nH]c1=S)CCCC2,2.8µM*,?,2,-4,10µM*,-10%
COc1ccc(Cn2c(N)c(C(=O)NCc3ccco3)c3nc4ccccc4nc32)cc1,-36%,9%,-3,-21,?,?
O=C(/C=C/c1ccc(OC(F)F)cc1)Nc1cccc(S(=O)(=O)NC2=NCCCCC2)c1,0%,2%,29*,57*,-3%,-3%
CC(Oc1ccc2c(c1)c1ccnc3c4ccccc4c(=O)n2c13)C(=O)NCCN1CCOCC1 (stereo unspecified),-4%,12%,-4,-11,4.1µM*,4.7µM*
Cc1ccc(C(=O)c2oc3ccccc3c2NC(=O)c2nc(S(C)(=O)=O)ncc2Cl)cc1F,-13%,.,.,.,.,.
CCCCC(CC)COC(=O)C(C#N)=C(c1ccccc1)c1ccccc1 (stereo unspecified),-30%,.,-1,-8,2.6µM*,2.6µM*
CC(C)NCC(O)c1ccccc1Cl (stereo unspecified),.,.,.,.,12µM*,7.6µM*
Cc1cc(C)cc(Nc2nc(-c3ccc(S(=O)(=O)N4CCCC4)cc3)cs2)c1,-8%,9%,-2,-10,6%,?
SMILES,Sm TGR inh,NS1 function inh,Cycloheximide cs,Shiga inhibitor,Pf growth 96h,Pf growth 48h
Cc1cc(C)n(-c2nc3ccccc3c(=O)n2OCC(=O)N(C)C)n1,14%,-6%,5,6,2%,?
COc1ccccc1OCC(=O)NC1CCCCCC1,?,-45%,22*,42*,?,0%
CCOC(=O)C1=C(N)Oc2cc(O)ccc2C1c1ccc([N+](=O)[O-])cc1 (stereo unspecified),5%,3%,-4,-13,?,9.3µM*
COC(=O)C1=C(c2cccc(OCc3ccccc3)c2)C[C@@H]2CC[C@H]1N2C(=O)NCc1cccc(OC)c1,7%,.,.,.,4.1µM*,10µM*
CC(C)c1ccc(N(CC(=O)O)S(=O)(=O)c2ccc3[nH]c(=O)c(=O)[nH]c3c2)cc1,-2%,.,.,.,.,.
CC(C(=O)NC1CCCC1)N1CCN(S(=O)(=O)c2ccc(C(C)(C)C)cc2)CC1 (stereo unspecified),-8%,.,.,.,1.5µM*,1.5µM*
O=C(COc1ncnc2sccc12)NC1CCS(=O)(=O)C1 (stereo unspecified),7%,6%,-2,6,28%,2%
Cc1noc(C)c1S(=O)(=O)N1CCCC(C(=O)NCc2ccccc2Cl)C1 (stereo unspecified),3%,0%,-2,-7,5.9µM*,1%
CCOC(=O)C1CCN(c2ccc(Cl)nn2)CC1,12%,.,11,21,?,10%
COc1ccc(-c2cnc(C)o2)cc1S(=O)(=O)Nc1c(C)cc(C)cc1C,-12%,.,.,.,.,.
N#Cc1ccc(N/N=C/c2ccccc2)c([N+](=O)[O-])c1,4%,.,-2,3,-5%[5.75 µM],-26%
COC(=O)c1cccc(-n2c(CCC(=O)O)ccc2-c2ccc(OC)cc2)c1,13µM*,.,.,.,.,.
O=c1[nH]c2ccccc2n1CCCSCCCn1c(=O)[nH]c2ccccc21,2%,14%,0,16,9.3µM*,?
CN1CCN(c2ccc(NC(=O)N3CCc4ccccc43)cc2)CC1,-1%,5%,18*,20,264%,124%
Cc1ccc(CNC(=O)CSc2n[nH]c(-c3ccc(F)cc3)n2)cc1,0%,.,.,.,.,.
CCCCCn1c(=O)c(C(=O)Nc2nc3ccccc3[nH]2)c(O)c2ccccc21,6%,1%,7,18,-19%,?
CC(=O)N1CCN(S(=O)(=O)c2cccc(C(=O)OCC(=O)N3CC(=O)Nc4ccccc43)c2)CC1,-4%,.,16*,25,7%,-7%
COc1ccc(N2C(=O)CC(N3CCC(n4c(=O)[nH]c5ccccc54)CC3)C2=O)cc1 (stereo unspecified),35µM*,-18%,-4,-22,19%,.
COC(=O)C1=C(c2cccc(OCc3ccccc3)c2)C[C@@H]2CC[C@H]1N2C(=O)NCc1ccc(C(C)(C)C)cc1,-1%,.,.,.,?,3.7µM*
O=C(Cc1ccc([N+](=O)[O-])cc1)c1ccc(O)cc1O,11%,-58%,16*,61*,-23%,36%
CCCCNc1c2c3c(cccc3n(C)c1=O)C(=O)c1ccccc1-2,7%,3%,-4,-8,?,?
C=CCN(C(=O)CSC1=NC(=O)CN1C(C)=O)c1nc(C)c(-c2ccccc2)s1,4.5µM*,4%,30*,50,199%,0%
